# This is one part of a sample in which the strongest signals are shown more often than they occur.
# B1: rAAL-H59Q (Agrocybe aegerita), Q6WY08 (protein)
# chain: MQGVNIYNISAGTSVDLAAPVTTGDIVTFFSSALNLNAGAGNPNNTTLNLFAENGAYLLQIAFRLQENVIIFNSRQPDGPWLVEQRVSDVANQFAGIDGKAMVTVFDHGDKYQVVINEKTVIQYTKQISGLTLSLSYNATEETSIFSTVVEAVTYTGLALEHHHHHH
# Legend:
# Assay in all cases: glycan array binding signal (z-score within array); higher = stronger binding
# Settings in all cases: glycan notation: IUPAC condensed, linker removed; mutation: H59Q
# [1] = biological target: Fuc(a1-2)Gal(b1-3)[Fuc(a1-4)]GlcNAc(b1-2)Man(a1-3)[Fuc(a1-2)Gal(b1-3)[Fuc(a1-4)]GlcNAc(b1-2)Man(a1-3)]Man(b1-4)GlcNAc(b1-4)GlcNAc
# Outline: (§1)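 Negative Z-scores can be read as non-binding. The Z-score is calculated within each array and then averaged across arrays of one protein sequence at different concentrations or buffers and across linkers. Arrays, 3228 in all, were curated from the Consortium for Functional Glycomics database and kept only where the protein sequence was available.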
# [2] = biological target: Fuc(a1-2)Gal(b1-4)GlcNAc(b1-3)Gal(b1-4)GlcNAc(b1-3)Gal(b1-4)GlcNAc
# Outline: as §1
# [3] = biological target: Fuc(a1-2)Gal(b1-4)GlcNAc6S
# Outline: as §1
# [4] = biological target: Fuc(a1-2)Gal(b1-4)[Fuc(a1-3)]GlcNAc
# Outline: as §1
# [5] = biological target: Fuc(a1-2)Gal(b1-4)[Fuc(a1-3)]GlcNAc(b1-2)Man(a1-3)[Fuc(a1-2)Gal(b1-4)[Fuc(a1-3)]GlcNAc(b1-2)Man(a1-6)]Man(b1-4)GlcNAc(b1-4)[Fuc(a1-6)]GlcNAc
# Outline: as §1
# [6] = biological target: Fuc(a1-2)[Gal(a1-3)]Gal(b1-4)[Fuc(a1-3)]Glc
# Outline: as §1
# [7] = biological target: Fuc(a1-2)[GalNAc(a1-3)]Gal(b1-3)GlcNAc(b1-2)Man(a1-3)[Fuc(a1-2)[GalNAc(a1-3)]Gal(b1-3)GlcNAc(b1-2)Man(a1-6)]Man(b1-4)GlcNAc(b1-4)[Fuc(a1-6)]GlcNAc
# Outline: as §1
# [8] = biological target: Fuc(a1-2)[GalNAc(a1-3)]Gal(b1-3)GlcNAc(b1-3)GalNAc
# Outline: as §1
# [9] = biological target: Fuc(a1-2)[GalNAc(a1-3)]Gal(b1-4)GlcNAc(b1-6)GalNAc
# Outline: as §1
# [10] = biological target: Fuc(a1-3)[Gal(b1-4)]GlcNAc(b1-6)GalNAc
# Outline: as §1
# [11] = biological target: Gal(a1-3)Gal(b1-4)Glc
# Outline: as §1
# [12] = biological target: Gal(b1-3)GlcNAc(a1-3)Gal(b1-4)GlcNAc
# Outline: as §1
# [13] = biological target: Gal(b1-3)GlcNAc(b1-3)Gal(b1-4)GlcNAc
# Outline: as §1
# [14] = biological target: Gal(b1-3)GlcNAc(b1-3)Gal(b1-4)GlcNAc(b1-2)[Gal(b1-3)GlcNAc(b1-3)Gal(b1-4)GlcNAc(b1-6)]Man(a1-6)[Gal(b1-3)GlcNAc(b1-3)Gal(b1-4)GlcNAc(b1-2)Man(a1-3)]Man(b1-4)GlcNAc(b1-4)[Fuc(a1-6)]GlcNAc
# Outline: as §1
# [15] = biological target: Gal(b1-3)[Fuc(a1-4)]GlcNAc
# Outline: as §1
# [16] = biological target: Gal(b1-4)GlcNAc(b1-2)Man(a1-3)[GlcNAc(b1-4)][Gal(b1-4)GlcNAc(b1-2)Man(a1-6)]Man(b1-4)GlcNAc(b1-4)GlcNAc
# Outline: as §1
# [17] = biological target: Gal(b1-4)GlcNAc(b1-2)Man(a1-3)[Man(a1-6)]Man(b1-4)GlcNAc(b1-4)GlcNAc
# Outline: as §1
# [18] = biological target: Gal(b1-4)GlcNAc(b1-2)Man(a1-6)[Man(a1-3)]Man(b1-4)GlcNAc(b1-4)GlcNAc
# Outline: as §1
# [19] = biological target: Gal(b1-4)GlcNAc(b1-3)Gal(b1-4)GlcNAc(b1-2)Man(a1-3)[Gal(b1-4)GlcNAc(b1-3)Gal(b1-4)GlcNAc(b1-2)Man(a1-6)]Man(b1-4)GlcNAc(b1-4)[Fuc(a1-6)]GlcNAc
# Outline: as §1
# [20] = biological target: Gal(b1-4)GlcNAc(b1-3)[GlcNAc(b1-6)]Gal(b1-4)GlcNAc
# Outline: as §1
# [21] = biological target: Gal3S(b1-3)GalNAc
# Outline: as §1
# [22] = biological target: Gal3S(b1-3)GlcNAc
# Outline: as §1
# [23] = biological target: Gal3S(b1-4)Glc
# Outline: as §1
# [24] = biological target: Gal3S(b1-4)Glc6S
# Outline: as §1
# [25] = biological target: Gal3S(b1-4)GlcNAc
# Outline: as §1
# [26] = biological target: Gal3S(b1-4)[Fuc(a1-3)]GlcNAc6S
# Outline: as §1
# [27] = biological target: Gal3S4S(b1-4)GlcNAc
# Outline: as §1
# [28] = biological target: Gal3S6S(b1-4)GlcNAc6S
# Outline: as §1
# [29] = biological target: Gal6S(b1-3)GlcNAc6S
# Outline: as §1
# [30] = biological target: Gal6S(b1-4)GlcNAc
# Outline: as §1
# [31] = biological target: Gal6S(b1-4)GlcNAc6S
# Outline: as §1
# [32] = biological target: GalNAc(b1-4)GlcNAc6S
# Outline: as §1
# [33] = biological target: GlcA(b1-6)Gal
# Outline: as §1
# [34] = biological target: GlcA3S(b1-3)Gal(b1-4)GlcNAc(b1-2)Man
# Outline: as §1
# [35] = biological target: GlcA3S(b1-3)Gal(b1-4)GlcNAc(b1-3)Gal(b1-4)Glc
# Outline: as §1
# [36] = biological target: GlcNAc(a1-4)Gal(b1-4)GlcNAc(b1-3)Gal(b1-4)Glc
# Outline: as §1
# [37] = biological target: GlcNAc(b1-2)Man(a1-3)[GlcNAc(b1-2)Man(a1-6)]Man(b1-4)GlcNAc(b1-4)[Fuc(a1-6)]GlcNAc
# Outline: as §1
# [38] = biological target: GlcNAc(b1-2)[GlcNAc(b1-4)]Man(a1-3)[GlcNAc(b1-4)][GlcNAc(b1-2)Man(a1-6)]Man(b1-4)GlcNAc(b1-4)GlcNAc
# Outline: as §1
# [39] = biological target: Man(a1-2)Man(a1-3)[Man(a1-6)]Man(a1-6)[Man(a1-2)Man(a1-3)]Man(b1-4)GlcNAc(b1-4)GlcNAc
# Outline: as §1
# [40] = biological target: Man(a1-3)[Man(a1-6)]Man(b1-4)GlcNAc(b1-4)GlcNAc
# Outline: as §1
# [41] = biological target: Neu5Ac(a2-3)Gal(b1-3)GalNAc6S
# Outline: as §1
# [42] = biological target: Neu5Ac(a2-3)Gal(b1-3)GlcNAc(b1-2)Man(a1-3)[GlcNAc(b1-4)][Neu5Ac(a2-3)Gal(b1-3)GlcNAc(b1-2)Man(a1-6)]Man(b1-4)GlcNAc(b1-4)GlcNAc
# Outline: as §1
# [43] = biological target: Neu5Ac(a2-3)Gal(b1-4)GlcNAc(b1-2)Man
# Outline: as §1
# [44] = biological target: Neu5Ac(a2-3)Gal(b1-4)GlcNAc(b1-2)[Neu5Ac(a2-3)Gal(b1-4)GlcNAc(b1-4)]Man(a1-3)[GlcNAc(b1-4)][Neu5Ac(a2-3)Gal(b1-4)GlcNAc(b1-4)Man(a1-6)]Man(b1-4)GlcNAc(b1-4)GlcNAc
# Outline: as §1
# [45] = biological target: Neu5Ac(a2-3)Gal(b1-4)GlcNAc(b1-3)GalNAc
# Outline: as §1
# [46] = biological target: Neu5Ac(a2-3)Gal(b1-4)[Fuc(a1-3)]GlcNAc(b1-3)GalNAc
# Outline: as §1
# [47] = biological target: Neu5Ac(a2-3)[GalNAc(b1-4)]Gal(b1-4)GlcNAc(b1-3)GalNAc
# Outline: as §1
# [48] = biological target: Neu5Ac(a2-6)Gal(b1-4)GlcNAc(b1-2)Man(a1-3)[Man(a1-6)]Man(b1-4)GlcNAc(b1-4)GlcNAc
# Outline: as §1
# [49] = biological target: Neu5Ac(a2-6)GalNAc(b1-4)GlcNAc
# Outline: as §1
# [50] = biological target: Neu5Ac(a2-8)Neu5Ac(a2-3)Gal(b1-3)GalNAc(b1-4)[Neu5Ac(a2-8)Neu5Ac(a2-3)]Gal(b1-4)Glc
# Outline: as §1
# [51] = biological target: Neu5Gc(a2-6)GalNAc
# Outline: as §1
# [52] = biological target: Neu5Gc(a2-8)Neu5Gc(a2-6)Gal(b1-4)GlcNAc
# Outline: as §1
# [53] = biological target: Neu5Gc(b2-6)Gal(b1-4)GlcNAc
# Outline: as §1
binder,measurement,setting,value
B1,glycan array binding signal (z-score),[1],-0.014
same,glycan array binding signal (z-score),[2],-0.113
same,glycan array binding signal (z-score),[3],-0.085
same,glycan array binding signal (z-score),[4],-0.09
same,glycan array binding signal (z-score),[5],0.171
same,glycan array binding signal (z-score),[6],-0.097
same,glycan array binding signal (z-score),[7],-0.106
same,glycan array binding signal (z-score),[8],-0.035
same,glycan array binding signal (z-score),[9],-0.124
same,glycan array binding signal (z-score),[10],-0.126
same,glycan array binding signal (z-score),[11],-0.07
same,glycan array binding signal (z-score),[12],-0.119
same,glycan array binding signal (z-score),[13],-0.093
same,glycan array binding signal (z-score),[14],0.115
same,glycan array binding signal (z-score),[15],-0.116
same,glycan array binding signal (z-score),[16],-0.06
same,glycan array binding signal (z-score),[17],-0.059
same,glycan array binding signal (z-score),[18],0.003
same,glycan array binding signal (z-score),[19],-0.015
same,glycan array binding signal (z-score),[20],-0.115
same,glycan array binding signal (z-score),[21],7.76
same,glycan array binding signal (z-score),[22],0.192
same,glycan array binding signal (z-score),[23],0.7
same,glycan array binding signal (z-score),[24],0.468
same,glycan array binding signal (z-score),[25],0.615
same,glycan array binding signal (z-score),[26],0.694
same,glycan array binding signal (z-score),[27],-0.119
same,glycan array binding signal (z-score),[28],0.071
same,glycan array binding signal (z-score),[29],-0.113
same,glycan array binding signal (z-score),[30],-0.086
same,glycan array binding signal (z-score),[31],-0.14
same,glycan array binding signal (z-score),[32],-0.023
same,glycan array binding signal (z-score),[33],-0.064
same,glycan array binding signal (z-score),[34],19.6
same,glycan array binding signal (z-score),[35],12.1
same,glycan array binding signal (z-score),[36],-0.059
same,glycan array binding signal (z-score),[37],-0.07
same,glycan array binding signal (z-score),[38],-0.055
same,glycan array binding signal (z-score),[39],-0.093
same,glycan array binding signal (z-score),[40],-0.085
same,glycan array binding signal (z-score),[41],-0.117
same,glycan array binding signal (z-score),[42],-0.066
same,glycan array binding signal (z-score),[43],-0.03
same,glycan array binding signal (z-score),[44],-0.016
same,glycan array binding signal (z-score),[45],-0.092
same,glycan array binding signal (z-score),[46],0.246
same,glycan array binding signal (z-score),[47],-0.084
same,glycan array binding signal (z-score),[48],0.009
same,glycan array binding signal (z-score),[49],-0.112
same,glycan array binding signal (z-score),[50],-0.103
same,glycan array binding signal (z-score),[51],-0.145
same,glycan array binding signal (z-score),[52],-0.072
same,glycan array binding signal (z-score),[53],-0.027

# From the supplement of paper PMC8728848
